Measurements as given in PubChem BioAssay (Tox21).
Results filed as inconclusive are left out. The source made the active and inactive calls. Unless noted, calls follow the shape of the dose curve; as a rule, active = well fitted curve in the direction sought with a large enough effect in the repeat runs; inconclusive = weak or mixed curves; inactive = no such curve, though single readings can be large; an effect the other way counts as inactive or inconclusive.

Columns and labels:
[1] = qHTS assay to identify small molecule agonists of the peroxisome proliferator-activated receptor delta (PPARd) signaling pathway - cell viability counter screen (AID 743211); also: nearly all actives have a fitted effect of over 55% in size
Procedure, shortened: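 Tox21 library compounds, delivered in DMSO, were incubated 17 h with PPARd-bla HEK293H cells; cytotoxicity was taken from CellTiter-Glo luminescence read 30 min after reagent addition.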

[2] = target: Peroxisome proliferator-activated receptor delta (Homo sapiens) (UniProt Q03181); experiment: qHTS assay to identify small molecule agonists of the peroxisome proliferator-activated receptor delta (PPARd) signaling pathway (AID 743212; calls by dose curve)
Procedure, shortened: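 GeneBLAzer PPARd UAS-bla HEK293H cells (beta-lactamase reporter under UAS control), plated and rested 5 h at 37 C, then exposed to compounds in DMSO at 37 C; LiveBLAzer B/G FRET substrate added, 2 h room temperature, fluorescence read.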

[3] = qHTS assay to identify small molecule antagonists of the peroxisome proliferator-activated receptor delta (PPARd) signaling pathway - cell viability counter screen (AID 743213); also: nearly all actives have a fitted effect of over 50% in size
Procedure, shortened: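 Same-well viability: cells pre-incubated 5 h, dosed with compound plus 300 nM L165041, kept 17 h at 37 C, FRET substrate 2 h RT, then CellTiter-Glo 30 min RT and luminescence.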

[4] = target: Peroxisome proliferator-activated receptor delta (Homo sapiens) (UniProt Q03181); experiment: qHTS assay to identify small molecule antagonists of the peroxisome proliferator-activated receptor delta (PPARd) signaling pathway (AID 743215; active = well fitted inhibition curve with a large enough effect in the signal ratio in the repeat runs, not every such curve was filed as active; the % refers to the signal ratio;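 also: cells stimulated with agonist L165041 at 300 nM final during compound exposure; series mostly up to about 62 µM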)
Procedure, shortened: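 PPARd UAS-bla HEK293H cells were pre-incubated 5 h at 37 C, then given test compounds in DMSO plus agonist L165041 (300 nM final). After 17 h at 37 C, beta-lactamase FRET substrate was added; fluorescence read after 2 h at room temperature.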

[5] = target: Bile acid receptor (Homo sapiens) (UniProt Q96RI1); experiment: qHTS assay to identify small molecule antagonists of the farnesoid-X-receptor (FXR) signaling pathway (AID 743217; active = well fitted inhibition curve with a large enough effect in the signal ratio in the repeat runs, not every such curve was filed as active; the % refers to the signal ratio)
Procedure, shortened: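 FXR-UAS-bla HEK 293T cells pre-incubated 5 h at 37 °C, then exposed to compounds with chenodeoxycholic acid (50 uM final) for 16 h at 37 °C. Beta-lactamase reporter read by LiveBLAzer B/G FRET substrate fluorescence after 2 h at room temperature.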

[6] = qHTS assay to identify small molecule agonists of the farnesoid-X-receptor (FXR) signaling pathway - cell viability counter screen (AID 743218); also: nearly all actives have a fitted effect of over 45% in size
Procedure, shortened: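 FXR-UAS-bla HEK 293T cells, plated 5 h at 37 C, were exposed to compounds for 16 h at 37 C. CellTiter-Glo was then added to the same wells as the bla readout; luminescence read after 30 min at room temperature.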

[7] = target: Bile acid receptor (Homo sapiens) (UniProt Q96RI1); experiment: qHTS assay to identify small molecule agonists of the farnesoid-X-receptor (FXR) signaling pathway (AID 743220; active = well fitted activation curve with a large enough effect in the signal ratio in the repeat runs, not every such curve was filed as active; the % refers to the signal ratio)
Procedure, shortened: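 Beta-lactamase reporter under UAS control in GeneBLAzer FXR HEK 293T cells (5000/well) measured with LiveBLAzer FRET substrate after 2 h at room temperature. Compound exposure lasted 16 h at 37C.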

[8] = qHTS assay to identify small molecule antagonists of the farnesoid-X-receptor (FXR) signaling pathway - cell viability counter screen (AID 743221; active = well fitted cell-killing curve with a large enough effect in the repeat runs, not every such curve was filed as active; also: nearly all actives have a fitted effect of over 50% in size)
Procedure, shortened: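 Cytotoxicity is taken from ATP luminescence (CellTiter-Glo, 30 min, room temperature) in FXR-bla HEK 293T cells previously incubated 16 h at 37 C with compound and chenodeoxycholic acid at 50 uM final.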

[9] = target: Vitamin D3 receptor (Homo sapiens) (UniProt P11473); experiment: qHTS assay to identify small molecule agonists of the vitamin D receptor (VDR) signaling pathway (AID 743222; calls by dose curve)
Procedure, shortened: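 VDR-bla cells were plated 4 h at 37C/5% CO2, then exposed to compounds in DMSO for 16 h. After LiveBLAzer B/G FRET substrate addition and 2 h at room temperature, beta-lactamase reporter fluorescence was read.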

[10] = target: Vitamin D3 receptor (Homo sapiens) (UniProt P11473); experiment: qHTS assay to identify small molecule antagonists of the vitamin D receptor (VDR) signaling pathway (AID 743223; active = well fitted inhibition curve with a large enough effect in the signal ratio in the repeat runs, not every such curve was filed as active; the % refers to the signal ratio)
Procedure, shortened: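 Quantitative HTS in VDR-bla reporter cells stimulated with 1alpha,25-dihydroxyvitamin D3, 3 nM final. Compound exposure 16 h, 37C, 5% CO2. Read-out: beta-lactamase FRET substrate fluorescence, 2 h RT.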
% is scaled to controls: 0 for no effect and ±100 for the full control effect.

Chain of Bile acid receptor (Homo sapiens) (Q96RI1 whole entry, looked up): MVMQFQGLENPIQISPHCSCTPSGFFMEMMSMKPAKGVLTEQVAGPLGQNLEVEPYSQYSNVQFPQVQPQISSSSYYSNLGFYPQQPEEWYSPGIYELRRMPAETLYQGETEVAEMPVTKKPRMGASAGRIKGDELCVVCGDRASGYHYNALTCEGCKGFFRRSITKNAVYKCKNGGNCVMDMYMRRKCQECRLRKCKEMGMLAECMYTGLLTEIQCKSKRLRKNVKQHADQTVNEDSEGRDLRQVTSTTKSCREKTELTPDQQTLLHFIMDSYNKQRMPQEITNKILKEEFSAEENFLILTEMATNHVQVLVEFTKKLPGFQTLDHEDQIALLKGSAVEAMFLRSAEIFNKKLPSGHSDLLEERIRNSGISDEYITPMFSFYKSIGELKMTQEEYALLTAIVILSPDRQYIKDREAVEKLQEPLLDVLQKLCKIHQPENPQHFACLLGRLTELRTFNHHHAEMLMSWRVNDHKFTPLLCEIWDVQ
Chain of Vitamin D3 receptor (Homo sapiens) (P11473 whole entry, looked up): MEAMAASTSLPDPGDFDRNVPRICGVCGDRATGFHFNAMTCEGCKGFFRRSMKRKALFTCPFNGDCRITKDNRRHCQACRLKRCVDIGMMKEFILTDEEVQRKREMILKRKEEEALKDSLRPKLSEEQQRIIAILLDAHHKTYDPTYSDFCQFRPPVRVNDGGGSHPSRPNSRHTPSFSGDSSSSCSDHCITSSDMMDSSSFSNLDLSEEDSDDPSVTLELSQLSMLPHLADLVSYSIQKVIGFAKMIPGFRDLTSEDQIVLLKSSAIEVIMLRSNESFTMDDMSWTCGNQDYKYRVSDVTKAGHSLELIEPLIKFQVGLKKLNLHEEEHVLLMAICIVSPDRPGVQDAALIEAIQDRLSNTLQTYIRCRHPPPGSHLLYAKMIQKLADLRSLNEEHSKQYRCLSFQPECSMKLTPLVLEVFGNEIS
Chain of Peroxisome proliferator-activated receptor delta (Homo sapiens) (Q03181 whole entry, looked up): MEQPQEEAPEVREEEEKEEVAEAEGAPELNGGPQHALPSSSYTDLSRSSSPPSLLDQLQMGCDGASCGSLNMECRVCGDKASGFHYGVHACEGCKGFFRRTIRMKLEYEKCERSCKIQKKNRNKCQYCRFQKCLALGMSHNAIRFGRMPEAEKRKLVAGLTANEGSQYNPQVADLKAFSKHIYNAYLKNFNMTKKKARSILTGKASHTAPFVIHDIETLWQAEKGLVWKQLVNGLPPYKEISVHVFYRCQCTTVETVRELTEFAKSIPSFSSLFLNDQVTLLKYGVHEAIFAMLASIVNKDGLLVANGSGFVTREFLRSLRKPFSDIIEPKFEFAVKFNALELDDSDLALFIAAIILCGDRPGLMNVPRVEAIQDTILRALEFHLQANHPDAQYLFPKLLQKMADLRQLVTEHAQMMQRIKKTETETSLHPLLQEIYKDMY

OCCCCC(O)CO (stereo not given)
inactive: outcome [1] | outcome [2] | outcome [3] | outcome [4] | Potency [5] | Potency [6] | Potency [7] | outcome [8] | outcome [9] | outcome [10]

C=CCCCCCCCCCCCC
inactive: outcome [1] | outcome [2] | outcome [3] | outcome [4] | Potency [5] | Potency [6] | outcome [8] | outcome [9] | outcome [10]

CC(C)C(=O)OCCc1ccccc1
inactive: outcome [1] | outcome [2] | outcome [3] | outcome [4] | Potency [5] | Potency [6] | outcome [8] | outcome [9]

N[C@@H](CCC(=O)Nc1ccc([N+](=O)[O-])cc1)C(=O)O
inactive: outcome [1] | outcome [2] | outcome [3] | outcome [4] | Potency [5] | Potency [6] | outcome [9]

CCCCCCCCOS(=O)(=O)O
inactive: outcome [1] | outcome [2] | outcome [3] | outcome [4] | Potency [5] | Potency [6] | Potency [7] | outcome [8]

BrCCCCCBr
inactive: outcome [1] | outcome [2] | outcome [3] | outcome [4] | Potency [5] | Potency [6] | Potency [7] | outcome [8] | outcome [9]

Cc1nc2n(c(=O)c1CCN1CCC(c3noc4cc(F)ccc34)CC1)CCC[C@H]2O
inactive: outcome [1] | outcome [2] | outcome [3] | outcome [4] | Potency [5] | Potency [6] | outcome [9]

COc1cc(C(=S)N2CCOCC2)cc(OC)c1OC
inactive: outcome [1] | outcome [2] | outcome [3] | outcome [4] | Potency [5] | Potency [6] | Potency [7] | outcome [8] | outcome [9] | outcome [10]

C[C@H](N)[C@H](O)c1cccc(O)c1
inactive: outcome [1] | outcome [2] | outcome [3] | outcome [4] | Potency [5] | Potency [6] | Potency [7] | outcome [8] | outcome [9] | outcome [10]

NC(CO)C(=O)NNCc1ccc(O)c(O)c1O (stereo not given)
inactive: outcome [1] | outcome [2] | outcome [3] | outcome [4] | Potency [5] | Potency [6] | Potency [7] | outcome [8] | outcome [9] | outcome [10]

CCN(C)C(=O)Oc1cccc([C@H](C)N(C)C)c1
inactive: outcome [1] | outcome [2] | outcome [3] | outcome [4] | Potency [5] | Potency [6] | outcome [8]

CO[C@@H]1[C@@H](OC(N)=O)[C@@H](O)[C@H](Oc2ccc3c(O)c(NC(=O)c4ccc(O)c(CC=C(C)C)c4)c(=O)oc3c2C)OC1(C)C
inactive: outcome [1] | outcome [2] | outcome [3] | outcome [4] | Potency [5] | Potency [6] | Potency [7] | outcome [8] | outcome [9] | outcome [10]

C[C@@H](O)[C@H]1C(=O)N2C(C(=O)O)=C(SCCN=CN)C[C@H]12
inactive: outcome [1] | outcome [2] | outcome [3] | outcome [4] | Potency [5] | Potency [6] | Potency [7] | outcome [8]

CCCCOCCOC(=O)COc1nc(Cl)c(Cl)cc1Cl
inactive: outcome [1] | outcome [2] | outcome [3] | outcome [4] | Potency [5] | Potency [6] | Potency [7] | outcome [8] | outcome [9]

CCCCCCCCC1CCC(=O)O1 (stereo not given)
inactive: outcome [1] | outcome [2] | outcome [3] | outcome [4] | Potency [5] | Potency [6] | Potency [7] | outcome [8] | outcome [9]

OC[C@H](Cc1cccc(O)c1)[C@H](CO)Cc1cccc(O)c1
inactive: outcome [1] | outcome [2] | outcome [3] | outcome [4] | Potency [5] | Potency [6] | Potency [7] | outcome [8] | outcome [9] | outcome [10]

C[Si](C)=O
inactive: activity change, negative = cytotoxicity [1] 1.6% [at 5.95 µM] | activation [2] 0.307% [at 5.95 µM] | viability change, negative = cytotoxic [3] -0.681% [at 6.26 µM] | ratio activity, negative = inhibition [4] 22.7% [at 6.26 µM] | activity change, negative = inhibition [5] 6.53% [at 5.95 µM] | viability change, negative = cytotoxic [6] 5.27% [at 5.95 µM] | activation [7] 2.56% [at 5.95 µM] | activity change, negative = cytotoxicity [8] -2.54% [at 5.95 µM]

CN1C(C)(C)CCCC1(C)C
inactive: outcome [1] | outcome [2] | outcome [3] | outcome [4] | Potency [5] | Potency [6] | Potency [7] | outcome [8] | outcome [9]

CCCC/C=C/C=C\C=O
inactive: outcome [1] | outcome [2] | outcome [3] | outcome [4] | Potency [5] | Potency [6] | Potency [7] | outcome [9] | outcome [10]

CNC(=O)[C@H]1O[C@@H](n2cnc3c(NCc4cc(Cl)ccc4OCc4cc(C)no4)ncnc32)[C@H](O)[C@@H]1N
inactive: outcome [1] | outcome [2] | outcome [3] | outcome [4] | Potency [5] | Potency [6] | outcome [8] | outcome [9] | outcome [10]

CCCCCCCCC(=O)Cl
inactive: outcome [1] | outcome [2] | outcome [3] | outcome [4] | Potency [5] | Potency [6] | outcome [9]

CC(CN)CC(C)(C)CCN (stereo not given)
inactive: outcome [1] | outcome [2] | outcome [3] | outcome [4] | Potency [5] | Potency [6] | Potency [7] | outcome [8] | outcome [9] | outcome [10]

CCC(C=O)CC
inactive: outcome [1] | outcome [2] | outcome [3] | outcome [4] | Potency [5] | Potency [6] | Potency [7] | outcome [8] | outcome [9] | outcome [10]

O=C1c2ccccc2C(=O)C1c1ccccc1
inactive: outcome [1] | outcome [2] | outcome [3] | outcome [4] | Potency [5] | Potency [6] | outcome [8]
